From the supplement of paper PMC12669032

Tested on: Bacteroides dorei
Test: growth AUC relative to DMSO control (median of replicates) (fraction); higher = more growth (less inhibition), active = hit call of the paper
Conditions: 20 µM; 24 h;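 active = AUC reduced over 20% with Padj below 0.05 in at least 2 of 3 replicates; inactive = otherwise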
How it was run: (§1)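 Gut bacterial monocultures were grown anaerobically at 37 °C in mGAM, starting at OD600 0.05, with 20 µM compound (1% DMSO) in round-bottom 96-well plates under pierced gas-permeable seals. OD600 was read hourly for 24 h. Area under the growth curve (minimum OD set to 0) was normalised to the plate median of DMSO controls, or to row and column medians on the industrial chemical plate. The value is the median of three biological replicates grown on separate days.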

Growth AUC, inactive:
CCOC(=O)C(C)Oc1ccc(Oc2nc3ccc(Cl)cc3o2)cc1 (racemic) 0.94, c1ccc2c(c1)Cc1ccccc1-2 1.03, CC(C)(C)C(O)/C(=C\c1ccc(Cl)cc1)n1cncn1 (stereo unspecified) 0.919, Oc1ccccc1 1.03, Cc1c(Br)c2ccc(F)cc2n1S(=O)(=O)c1ncn(S(=O)(=O)N(C)C)n1 1.01, NC(Cn1cncn1)C(=O)O (stereo unspecified) 0.983, CCCCC(CC)COC(=O)COc1ccc(Cl)cc1C (stereo unspecified) 0.977, c1ccc(CNc2ncnc3nc[nH]c23)cc1 0.983, CON=C(Cc1cccnc1)c1ccc(Cl)cc1Cl 0.938, COC(=O)Cc1cccc2ccccc12 0.965, CC1(C)C(=O)Oc2ccc(OS(C)(=O)=O)cc21 1.02, CN(C)c1ccc(N=NS(=O)(=O)[O-])cc1.[Na+] 0.957, CCOC(=O)Cn1c(=O)sc2cccc(Cl)c21 0.97

Growth AUC, active:
C/C=C/C(=O)Oc1c(C(C)CCCCCC)cc([N+](=O)[O-])cc1[N+](=O)[O-] (mixture of isomers) 0.0151

Tested on: Bacteroides stercoris
Test: as above
Conditions: 20 µM; 24 h
How it was run: as §1

Growth AUC, active:
C/C=C/C(=O)Oc1c(C(C)CCCCCC)cc([N+](=O)[O-])cc1[N+](=O)[O-] (mixture of isomers) 0.0105

Growth AUC, inactive:
O=C(O)Cc1c(Cl)ccc(Cl)c1Cl 0.951, COc1cc(OC)c(Cl)cc1N 1.09, O=S(Cc1ccc(Cl)cc1)c1ccc(Cl)cc1 (stereo unspecified) 0.964, Cc1cc(C)c(C2=C(O)C3(CCCC3)OC2=O)c(C)c1 1.08, CN(C)C(=O)c1cccnc1S(N)(=O)=O 1.01, CCCN(CCOc1c(Cl)cc(Cl)cc1Cl)C(N)=O 0.98, Cc1nn(C)c(OCC(=O)c2ccccc2)c1C(=O)c1ccc(Cl)cc1Cl 1.17, CC(C)(C)Nc1nc(N)nc(Cl)n1 0.991, COC(=O)c1c(Cl)nn(C)c1S(=O)(=O)NC(=O)Nc1nc(OC)cc(OC)n1 1, [S] 1.07, CCCCCCCCc1c(CC)nc2ncnn2c1N 0.953, Cn1cc(C(=O)Nc2ccccc2-c2cc(F)c(F)c(F)c2)c(C(F)F)n1 0.931, CCCOc1nc2ccc(I)cc2c(=O)n1CCC 0.905, CNc1nc(NC(C)C)nc(SC)n1 0.913, CC(C)(C)[C@@H](O)[C@@H](Cc1ccc(Cl)cc1)n1cncn1 (mixture of isomers) 0.933, Cc1ccc2c(c1)[C@H](Nc1nc(N)nc(C(C)F)n1)[C@@H](C)C2 (stereo partly specified) 1.08, CCN(CC)c1nc(C)cc(=O)[nH]1 1.11, Clc1ccc(C(c2ccccc2Cl)C(Cl)Cl)cc1 (stereo unspecified) 0.856, CSc1nc(NC2CC2)nc(NC(C)(C)C)n1 0.871, CCc1cccc(C)c1N(C(=O)C(=O)O)[C@@H](C)C(=O)O 1.06, CCNc1nc(NC(C)(C)C)[nH]c(=O)n1 1.17, CC(C)N(C(=O)C(=O)O)c1ccccc1 1.13, Cc1nn(C)c(F)c1C(=O)Nc1ccccc1C(C)CC(C)C (stereo unspecified) 1.04, CC(C)c1cc(Oc2ccccc2)cc(C(C)C)c1NC(=S)NC(C)(C)C 0.98, CCCCOCCOC(=O)COc1ccc(Cl)cc1Cl 0.952, CCOC(=O)C(C)Oc1ccc(Oc2nc3ccc(Cl)cc3o2)cc1 (racemic) 0.898, c1ccc2c(c1)Cc1ccccc1-2 1.04, CC(C)(C)C(O)/C(=C\c1ccc(Cl)cc1)n1cncn1 (stereo unspecified) 1.19, Oc1ccccc1 0.992, Cc1c(Br)c2ccc(F)cc2n1S(=O)(=O)c1ncn(S(=O)(=O)N(C)C)n1 0.997, NC(Cn1cncn1)C(=O)O (stereo unspecified) 1.01
